Assay results reported in PubChem BioAssay AID1030 (National Center for Advancing Translational Sciences (NCATS), 2008).
Out of some 220,000 compounds screened, about 16,000 (7.3%) were called active. Another 25% or so got no clear call; they are omitted. This is one part of a sample in which actives are shown more often than they occur. Unmarked numbers belong to inactive results. The call rests on the fitted dose curve; in most records, active means well fitted inhibition curve with a large enough effect (not every such curve was filed as active); inconclusive means small, poorly fitted or top-dose-only effect, or another doubt; inactive means no such curve, though single readings can be large or run the other way.

molecular target: Aldehyde dehydrogenase 1A1 (Homo sapiens) (UniProt P00352); assay: qHTS Assay for Inhibitors of Aldehyde Dehydrogenase 1 (ALDH1A1); conditions: Purified ALDH1A1, NADH fluorescence, propionaldehyde substrate; series mostly up to 75.3 µM; activity, negative = inhibition: at the top concentration;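 on activity, negative = inhibition: plate controls were no enzyme wells and a reference inhibitor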
Potency means the concentration at half of the fitted maximal effect.

Chain of Aldehyde dehydrogenase 1A1 (Homo sapiens) (P00352 whole entry, looked up): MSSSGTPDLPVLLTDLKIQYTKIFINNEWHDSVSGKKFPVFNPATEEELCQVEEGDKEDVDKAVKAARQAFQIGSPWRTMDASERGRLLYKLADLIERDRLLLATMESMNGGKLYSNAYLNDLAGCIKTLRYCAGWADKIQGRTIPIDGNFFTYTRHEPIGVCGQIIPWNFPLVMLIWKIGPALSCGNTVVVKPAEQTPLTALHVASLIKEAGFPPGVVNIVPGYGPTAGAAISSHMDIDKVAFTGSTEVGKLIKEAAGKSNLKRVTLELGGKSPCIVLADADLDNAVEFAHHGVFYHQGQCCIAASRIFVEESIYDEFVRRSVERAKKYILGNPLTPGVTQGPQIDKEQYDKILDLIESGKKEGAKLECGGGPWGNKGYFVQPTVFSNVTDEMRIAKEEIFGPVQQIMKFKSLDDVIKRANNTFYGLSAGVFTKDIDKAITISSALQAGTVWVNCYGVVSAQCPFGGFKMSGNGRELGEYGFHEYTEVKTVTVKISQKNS

SMILES | activity, negative = inhibition | Potency
COc1cc(CNC2CCCCC2)c(Br)cc1OC1CCCC1 | -3.19% | –
CCC(C(=O)Nc1ccc2c(c1)OCCO2)c1ccccc1 (centres undefined) | -4.94% | –
CC(=O)Nc1ccc(Nc2nc3c(S(=O)(=O)c4ccc(C)c(C)c4)nnn3c3ccccc23)cc1 | 139% | –
CCOC(=O)c1ccc(-c2ccc(C(=O)Nc3cccnc3)o2)cc1 | – | 22.4 µM (active)
COc1ccc2[nH]cc(CCNc3nc(-c4cccc(NS(C)(=O)=O)c4)nc4ccccc34)c2c1 | -0.602% | –
CC(C)(C)n1ncc2c(=O)n(Cc3ccc(Cl)cc3)cnc21 | 10.7% | –
CC(O)CNCCOc1cccc(Oc2ccccc2)c1 (centres undefined) | -2.23% | –
Cc1ccc(Nc2c(F)c(F)c(F)c(F)c2C(=O)O)c(C)c1 | 1.05% | –
CC(=O)c1ccc(N2CCN(S(=O)(=O)c3c(C)[nH]c(=O)[nH]c3=O)CC2)cc1 | 15.3% | –
CC(C)(C)NC(=O)NC(=O)COC(=O)Cc1c(F)cccc1Cl | 0.773% | –
CS(=O)(=O)n1nc(-c2ccco2)nc1N | -2.53% | –
O=C1CSC(c2ccccc2)N1c1nc(-c2ccc(Cl)cc2Cl)cs1 (centres undefined) | 5.19% | –
COc1ccc(C2C(C(C)=O)=C(O)C(=O)N2Cc2cccnc2)cc1 (centres undefined) | 1.23% | –
CC(=O)Cc1nsc(NC(=O)c2ccc(Cl)cc2Cl)n1 | 1.32% | –
CC[C@@]12C=C(/C=C/c3ccccc3)[C@](CC)(C1)[C@H](c1ccccc1)CC2=O | -3.32% | –
COc1ccc(CCNC(=O)CSc2nc3[nH]ncc3c(=O)n2-c2cccc(C(F)(F)F)c2)cc1OC | 3.85% | –
CCCC(=O)C1CCN(Cc2ccccc2)CC1 | -5.22% | –
CCOc1cccc(/C=N/NC(=S)NCCN2CCOCC2)c1O | -10.2% | –
CCc1[nH]nc(C(=O)N2CCCC(CNS(=O)(=O)c3cccs3)C2)c1C (centres undefined) | 3.5% | –
CCSc1ccccc1C(=O)Nc1ccc2c(c1)OCO2 | -6.99% | –
CC1(C)CC(=O)C(C2c3ccccc3S(=O)(=O)c3ccccc32)C(=O)C1 | 0.149% | –
Cc1nn(C(=O)c2ccoc2C)c(N)c1-c1ccccc1 | 1.61% | –
O=C(Nc1cccc2ncccc12)c1ccc(-c2ccc(Cl)cc2Cl)o1 | 12.5% | –
CCN(CC)CCNC(=O)C1c2ccccc2C(=O)N(C)C1c1cn(C)c2ccccc12 (centres undefined) | 2.48% | –
O=C(Cn1ncc(N2CCCC2)c(Br)c1=O)c1ccc(Cl)cc1 | 1.58% | –
CCOc1ccc(NC(=O)CC2NCCNC2=O)cc1 (centres undefined) | 9.3% | –

SMILES | activity, negative = inhibition | Potency
O=C(/C=C/c1ccccc1)c1ccoc1 | 2.74% | –
Cc1ccc2c(Cl)c(C(=O)Nc3nn[nH]n3)sc2c1 | 0.398% | –
O=C(Nc1nc(-c2ccc3c(c2)OCO3)cs1)c1ccncc1 | 5.35% | –
CC(C)(C)C(=O)CCN1C(=O)C2(OCCO2)c2ccccc21 | 4.96% | –
O=c1ccn([C@@H]2O[C@H](COP(=O)(O)OP(=O)(O)OP(=O)(O)O)[C@@H](O)[C@H]2O)c(=O)[nH]1 | 6.39% | –
Cc1ccc(-c2csc(NC(=O)c3cnccn3)n2)cc1C | 0.726% | –
CC(C)C(=O)Nc1cccc(NC(=S)NC(=O)C(c2ccccc2)c2ccccc2)c1 | – | 25.1 µM (active)
COCCOC(=O)c1sc(=S)n(CCOC)c1N | – | 10 µM (active)
O=S(=O)(c1cccs1)N1CCN(Cc2ccccc2)CC1 | -10.3% | –
CC1CCN(S(=O)(=O)c2ccc(S(=O)(=O)NCc3ccco3)cc2)CC1 | 12.9% | –
COC/C=C/C1=CC2=CC(=O)C(C)(OC(=O)CCC(=O)OC)C(=O)C2=CO1 (centres undefined) | -2.86% | –
CCCCNC(=O)CSc1nc2ccc(NC(=O)CSc3nnc(N)s3)cc2s1 | – | 20 µM (active)
CC/C(O)=C1\C(=O)CC(C)(C)CC1=NCCc1nc2ccccc2[nH]1 | 5.21% | –
COc1cccc(CC2(CO)CCCN(CC3=Cc4cc(OC)ccc4OC3)C2)c1 (centres undefined) | -12.6% | –
C=CCNC(=O)COC(=O)CNC(=O)c1cc(Cl)cc([N+](=O)[O-])c1 | -7.54% | –
CC(=O)Nc1ccc(NC(=S)NC(=O)c2ccc([N+](=O)[O-])c(C)c2)cc1 | 3.84% | –
FC(F)Oc1ccc(NC(=S)NCc2ccco2)cc1Cl | – | 14.1 µM (active)
CC(C)(C)c1ccc(/C=C2\SC(=O)N=C2N)cc1 | 8.52% | –
COCCn1c(N)c(N(Cc2ccccc2)C(=O)C2CCCCC2)c(=O)[nH]c1=O | 6.29% | –
O=C(NCCc1ccccn1)c1cccnc1Oc1ccc(Cl)cc1 | 9.99% | –
CC(=O)c1ccc(NC(=S)N(Cc2ccccc2)C(C)C2CC2)cc1 (centres undefined) | -15.7% | –
CCOc1ccc(C(=O)NC(=S)Nc2ccc(NC(=O)C(C)C)cc2)cc1[N+](=O)[O-] | 0.53% | –
O=C(NNC(=O)c1ccc(Cl)cc1Cl)c1cccs1 | 7.06% | –
O=C1N=C2SCCN2/C1=C\c1c(Cl)cccc1Cl | -0.867% | –
O=C1CSC(=S)N1/N=C/c1ccc(O)c([N+](=O)[O-])c1 | – | 1.26 µM (active)
COc1ccc(C(=O)NCC(=O)N/N=C/c2ccc([N+](=O)[O-])s2)cc1OC | -0.501% | –

SMILES | activity, negative = inhibition | Potency
CC1CCCN(CC(O)COc2ccc3c(c2)OCO3)C1 (centres undefined) | -0.13% | –
CCOC(=O)c1c(NC(=O)CSc2nnc(Cc3csc(N)n3)n2C)sc(C)c1C | – | 7.94 µM (active)
COC(=O)c1sc(SC)c(S(=O)(=O)C(C)C)c1N/N=C(\C#N)S(=O)(=O)c1ccccn1 | -9.06% | –
CC1=C2[C@@H](O)[C@H]([C@@H](C)C(=O)NCCC(C)C)CC[C@@]2(C)C=CC1=O | 3.98% | –
Cc1ccccc1C(=O)N1CCC(C(=O)Nc2ccc(S(=O)(=O)N(C)C(C)C)cc2)CC1 | – | 12.6 µM (active)
CC(C)(C)NC(=O)CN1CCC(NC(=O)C23CC4CC(CC(C4)C2)C3)CC1 | -3.43% | –
C=CCN(Cc1nc(-c2cc(OC)c3c(c2)OCO3)oc1C)C1CCS(=O)(=O)C1 (centres undefined) | 3.94% | –
Cc1cc(NC(=O)CN2C(=O)NC(C)(CCc3ccccc3)C2=O)no1 (centres undefined) | 0.49% | –
COc1ccc2[nH]cc(CCNc3ncnc4ccc(-c5ccccc5CN(C)C)cc34)c2c1 | 7.41% | –
COc1ccc(NC(=O)C(C)SCc2ccccc2)cc1 (centres undefined) | 1.4% | –
Cc1cccc(Oc2c([N+](=O)[O-])c(=O)n(C)c3ccccc23)c1 | – | 3.16 µM (active)
COc1ccc(C(=O)COC(=O)c2nn(C)c(=O)c3ccccc23)c(OC)c1 | 4.94% | –
CCn1cc(/C=C2/SC(=S)NC2=O)c(C)n1 | -5.29% | –
Cn1c(-c2ccc(F)cc2)cnc1SCC(=O)NCc1ccco1 | – | 22.4 µM (active)
Cn1cc(CN2CCCCC2c2ccccn2)c(-c2ccc3c(c2)OCCO3)n1 (centres undefined) | 0.0519% | –
Nc1ccc(C(=O)OCC(=O)NC2CCCc3ccccc32)cc1[N+](=O)[O-] (centres undefined) | 3.62% | –
O=C(NCc1ccc2c(c1)OCO2)c1sccc1Br | -7.89% | –
CN(C)c1ccc(/C=N/NC(=O)c2ccc(Cn3cc(Br)cn3)o2)cc1 | – | 17.8 µM (active)
COCC(C)NC(=O)COc1nncc2ccccc12 (centres undefined) | 2.02% | –
Cc1csc(SCC(=O)Nc2sccc2C#N)n1 | -1.71% | –
Cn1c(=O)c([N+](=O)[O-])c(Oc2ccccc2)c2ccccc21 | – | 17.8 µM (active)
CC1CC(C)(C)NC(=S)N1CCC(=O)N1CCN(Cc2ccccc2)CC1 (centres undefined) | 1.21% | –
Cc1[nH][nH]c(=O)c1C(c1ccc2c(c1)OCO2)c1c(C)[nH][nH]c1=O | -2.58% | –
CC(CC(=O)N1CCN(c2ccccc2)CC1)c1ccccc1 (centres undefined) | 13.1% | –
O=C(O)CCCCCNc1ncnc2ccc(Br)cc12 | 0.233% | –
CC(=O)c1ccc(NC(=S)NC(=O)CC(C)C)cc1 | 13.6% | –

SMILES | activity, negative = inhibition | Potency
CSc1nnc(-c2ccc(C(F)(F)F)cn2)o1 | -8.87% | –
COc1ccc(-n2nnnc2SCC(=O)Nc2ccccc2)cc1 | 3.98% | –
O=C(CCS(=O)(=O)Cc1ccccc1)Nc1ccc2c(c1)OCCO2 | -10.7% | –
COc1ccccc1-c1noc(CSc2nc(C)cc(=O)[nH]2)n1 | 3.99% | –
CC(Sc1nnnn1C1CCCCC1)C(=O)O (centres undefined) | -7.3% | –
Cc1cc(C)nc(NC(=O)Nc2ccccc2C(F)(F)F)n1 | – | 35.5 µM (active)
Cc1ccc(Cl)c(NC(=O)CN2CCN(C=O)CC2)c1 | 6.92% | –
O=C(CCN1CCN(c2ccccc2)CC1)NNC(=S)Nc1ccccc1 | -6.58% | –
COc1ccc(CC(N)C(=O)NC2C(O)[C@H](n3cnc4c(N(C)C)ncnc43)O[C@@H]2CO)cc1 (some centres undefined) | 2.23% | –
CCOC(=O)N1CCN(C(=O)Cn2cnc3ccccc3c2=O)CC1 | -6.76% | –
CCc1ccccc1NC(=O)CSc1nnc(-c2ccncc2)o1 | -0.724% | –
COc1ccc(CCn2c(NCCCN3CCOCC3)nc3c2c(=O)[nH]c(=O)n3C)cc1 | 3.52% | –
CCCn1nnc2sc3c(c2c1=O)CCC(C)C3 (centres undefined) | – | 6.31 µM (active)
CCN(CC)CCN1C(=O)C(=O)/C(=C(/O)c2ccc(OC)c(OC)c2)C1c1ccccn1 (centres undefined) | – | 28.2 µM (active)
COC(=O)CCCC1=CC2=CC(=O)C(C)(OC(=O)c3cccs3)C(=O)C2=CN1c1cccc(C#N)c1 (centres undefined) | 1.29% [at 13.5 µM] | –
CC(=O)/C(C)=N/O | 4.95% | –
CNC(=S)N1CCN(c2ccccn2)CC1 | 3.36% | –
Cc1ccc(S(=O)(=O)NC2(C(F)(F)F)NC(=O)N(CCc3ccccc3)C2=O)cc1 (centres undefined) | 11.8% | –
O=C(COC(=O)c1ccc(Cl)nc1)NCc1ccc2c(c1)OCO2 | 0.469% | –
Cc1ccc(-c2cc(=O)c3ccc(F)cc3[nH]2)cc1 | 8.38% | –
CCCC(=O)Nc1nnc(-c2ccccc2)o1 | 11.4% | –
O=C(CCC(=O)N1CCN(S(=O)(=O)c2ccccc2)CC1)NC1CCCc2ccccc21 (centres undefined) | -6.63% | –
COc1ccc(CNC(=O)CCCn2nc(C)c([N+](=O)[O-])c2C)cc1 | – | 12.6 µM (active)
O=[N+]([O-])c1ccc(NCCCO)c(C(F)(F)F)c1 | – | 15.8 µM (active)
CC(=O)NC(Cc1ccc(F)c(F)c1)C(=O)NC1CCN(c2nnnn2-c2ccccc2)CC1 (centres undefined) | – | 3.16 µM (active)
Clc1ccc(-c2csc(-c3ccncc3)n2)cc1 | -2.8% | –
